Where a name gives a salt, the structure may show the parent alone.
Assays:
Assay in all cases: lowest phenotypically active concentration; higher = less potent
Conditions in all cases: treatment time: 24 h
[1] = tested on: A549-CANX-COX4
Summary of the method: (§1)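 Each of fifteen gene-edited A549, HepG2 and WPMY1 reporter lines, marked with BFP for segmentation and GFP and RFP/FusionRed, was treated in four wells at 0.3, 1, 3 or 9 µM for 24 h prior to live imaging. Normalisation of per-well live-cell features used solvent control wells. Deviation needed ≥3 of 4 wells beyond the 95th percentile of control Euclidean distances, and reproducibility needed a median replicate Pearson correlation above the 95th percentile of non-replicates. Both were required for phenotypic activity.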

[2] = tested on: HepG2-CANX-COX4
Summary of the method: as §1

[3] = tested on: HepG2-GM130-SQSTM1
Summary of the method: as §1

[4] = tested on: HepG2-TUBA1B-RELA
Summary of the method: as §1

[5] = tested on: WPMY1-GM130-SQSTM1
Summary of the method: as §1

[6] = tested on: WPMY1-TUBA1B-RELA
Summary of the method: as §1

[7] = tested on: WPMY1-ACTB-RAB5A
Summary of the method: as §1

[8] = tested on: WPMY1-CANX-COX4
Summary of the method: as §1

[9] = tested on: WPMY1-TP53BP1-CLTA
Summary of the method: as §1

[10] = tested on: A549-TP53BP1-CLTA
Summary of the method: as §1

Measured: lowest phenotypically active concentration

C=C1CC[C@@H]2[C@](C)(CO)[C@H](O)CC[C@@]2(C)[C@@H]1C/C=C1/C(=O)OC[C@H]1O [Andrographolide]
1 µM: [3]
3 µM: [2] | [4]
9 µM: [1] | [5] | [6]

COc1c(Cl)cc2c([nH]c3cnccc32)c1NC(=O)c1cccnc1C [ML 120B dihydrochloride]
9 µM: [1] | [2]

O=C1/C(=C\c2ccncc2)CCC/C1=C\c1ccncc1
3 µM: [1] | [2] | [4] | [7] | [8] | [5] | [6]
1 µM: [3]
9 µM: [9]

Nc1ncnc2[nH]nc(Nc3ccc(F)cc3)c12
3 µM: [5]
9 µM: [1] | [3] | [4] | [7] | [8] | [9] | [6]

CCCCOc1c(C(=O)c2c(F)cc(C)cc2F)cnc2[nH]ncc12
9 µM: [3]
≤ 0.3 µM: [1] | [4] | [7] | [8]
3 µM: [6]

CC/C(=C(/c1ccccc1)c1ccc(OCCN(C)C)cc1)c1ccccc1 [tamoxifen]
3 µM: [4]
9 µM: [1] | [3] | [7] | [8] | [5] | [9] | [6]

Cc1cc(Nc2ccc(NC(=O)c3ccc(Nc4ccnc5ccccc45)cc3)cc2)nc(N)n1
9 µM: [10]
1 µM: [3] | [5]
3 µM: [4] | [7] | [9] | [6]

O=C(O)Cc1cccc(OCCCN(Cc2cccc(C(F)(F)F)c2Cl)CC(c2ccccc2)c2ccccc2)c1 [GW 3965 hydrochloride]
9 µM: [1] | [2] | [4]

CC(C)OC(=O)c1cc2c(OCC(O)CNC(C)(C)C)cccc2[nH]1 (stereo not drawn)
9 µM: [10] | [4] | [8] | [5] | [9] | [6]
3 µM: [7]

Cn1cc(C2=C(c3ccc(Cl)cc3Cl)C(=O)NC2=O)c2ccccc21
≤ 0.3 µM: [10] | [5] | [9]
1 µM: [3] | [8]

NC(=O)c1cccc(-c2cc(Nc3ccc(OC(F)(F)F)cc3)ncn2)c1
3 µM: [7]
9 µM: [10] | [3] | [5] | [9]

Cc1noc(C)c1Cn1cc(C#N)c2cc(Oc3ccc(NC(=O)[C@@H]4CCCN4)cc3)ccc21
9 µM: [10] | [3] | [4] | [7] | [8] | [5] | [9] | [6]

Clc1ccccc1C(c1ccccc1)(c1ccccc1)n1ccnc1 [Clotrimazole]
9 µM: [10] | [2] | [8] | [5]
